Laboratory results taken from PubChem BioAssay (NCATS).
Results filed as inconclusive are left out. Unmarked numbers belong to inactive results. The source made the active and inactive calls. Calls come from the whole dose curve; as a rule, active = well fitted inhibition curve with a large enough effect; inconclusive = small, poorly fitted or top-dose-only effect; inactive = flat fitted curve, though single readings scatter.

test system: MCC-26; experiment: qHTS assay to identify novel small-molecules to repurpose for Merkel cell carcinoma treatment (AID 1296009); settings: MCC and control cell lines, CellTiter-Glo viability, 72 h; series mostly up to 46 µM; activity change, negative = cytotoxicity: at the top concentration; note: nearly all actives have a fitted effect of over 60% in size
Outline: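 Viability readout: ATP luminescence (CellTiter-Glo) after 72 hr drug exposure at 37 degree celsius. Dose-response format was 8 points for NPC and 11 points for MIPE; data normalized to in-plate controls.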
% is set by controls: 0 for no effect and ±100 for the full control effect; potency is the fitted concentration of half-maximal effect.

| SMILES | Potency | activity change, negative = cytotoxicity |
| --- | --- | --- |
| S=C(SSC(=S)N1CCCCC1)N1CCCCC1 | 133 nM (active) |  |
| CC(C)Oc1cccc(NC(=O)c2ccccc2C(F)(F)F)c1 |  | -10.4% [at 92.7 µM] |
| COc1ccc(C(c2ccc(OC)cc2)C(Cl)(Cl)Cl)cc1 |  | -16.6% [at 92.7 µM] |
| CCCCCCCCc1ccc(O)cc1 |  | -36.9% [at 92.7 µM] |
| CCCCCC[C@H]1C(=O)O[C@H](C)[C@H](NC(=O)c2cccc(NC=O)c2O)C(=O)O[C@@H](C)[C@@H]1OC(=O)CC(C)C |  | -11.2% |
| C[C@](O)(COc1ccc(C#N)cc1)C(=O)Nc1ccc(C#N)c(C(F)(F)F)c1 |  | -1.43% |
| CCCN1CCO[C@@H]2c3cc(O)ccc3OC[C@@H]21 |  | -0.67% |
| CC1(N2CCC(n3c([C@@H]4CCCNC4)nc4ccccc43)CC2)CCCCCCC1 |  | 0.436% |
| CC(=O)[O][Hg][c]1ccccc1 | 2660 nM (active) |  |
| N#C[C@H](O[C@@H]1O[C@H](CO[C@@H]2O[C@H](CO)[C@H](O)[C@H](O)[C@H]2O)[C@H](O)[C@H](O)[C@H]1O)c1ccccc1 |  | -4.92% |
| O=C(O)c1cc(Oc2ccc(C(F)(F)F)cc2Cl)ccc1[N+](=O)[O-] |  | -2.24% |
| C=CCC1=C(C)C(OC(=O)C2C(C=C(C)C)C2(C)C)CC1=O (centres undefined) |  | -3.95% [at 92.7 µM] |
| C[C@@]12OC(=O)[C@]1([C@@H](O)[C@@H]1C=CCCC1)NC(=O)[C@H]2CCCl | 833 nM (active) |  |
| CO[C@H]1CCC(O[C@H]2C[C@H]([C@]3(C)CC[C@]4(C[C@H](O)[C@@H](C)[C@@H]([C@@H](C)C=C(C)C(=O)[C@H](C)C[C@H](C)C(=O)O)O4)O3)O[C@]3(O[C@@H]([C@H]4O[C@@](O)(CO)[C@H](C)C[C@H]4C)C[C@H]3C)[C@H]2C)O[C@H]1C (some centres undefined) |  | -26.4% |
| ClC1=C(Cl)[C@]2(Cl)[C@@H]3[C@@H]4C[C@@H]([C@H]5O[C@@H]45)[C@@H]3[C@@]1(Cl)C2(Cl)Cl |  | 9.94% [at 92.7 µM] |
| Nc1ccc(Cl)cc1N |  | -4.51% [at 92.7 µM] |
| C=CCON=C(C[C@H]1O[C@@H]2O[C@]3(C)CC[C@@H]4[C@H](C)CC[C@@H]([C@H]1C)[C@@]24OO3)[C@H]1O[C@@H]2O[C@]3(C)CC[C@H]4[C@H](C)CC[C@@H]([C@@H]1C)[C@@]24OO3 |  | -0.252% |
| COCC1(CO)C(=O)C2CCN1CC2 (centres undefined) |  | -17.3% |
| CN1[C@H]2CC(O)C[C@H]1[C@H]1O[C@H]12 (some centres undefined) |  | -1.28% |
